Assay [1] is described as follows: Quantitative High-Throughput drug screen in 47 multiple myeloma cell lines against the NCATS MIPE library collection: UTMC2_PLB cell viability assay (AID 1919868). Further: nearly all actives have a fitted effect of over 55% in size. In a few lines: (§1)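 Inhibition of viability over 48 h was scored by ATP content (CellTiter-Glo) in 500-cell wells. Zero and full viability were defined by media-only and DMSO-only wells.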
Assay [2] in a line: Quantitative High-Throughput drug screen in 47 multiple myeloma cell lines against the NCATS MIPE library collection: PE2_PLB cell viability assay (AID 1919869). Further: nearly all actives have a fitted effect of over 35% in size. In short, it runs like this: as §1
Assay [3] is described as follows: Quantitative High-Throughput drug screen in 47 multiple myeloma cell lines against the NCATS MIPE library collection: PCM6_Riken cell viability assay (AID 1919870). Further: nearly all actives have a fitted effect of over 30% in size. In short, it runs like this: as §1
Assay [4] is described as follows: Quantitative High-Throughput drug screen in 47 multiple myeloma cell lines against the NCATS MIPE library collection: RPMI8226_ATCC cell viability assay (AID 1919871). Further: nearly all actives have a fitted effect of over 30% in size. In a few lines:
as §1

The nature of assay [5]: Quantitative High-Throughput drug screen in 47 multiple myeloma cell lines against the NCATS MIPE library collection: OPM2_DSMZ cell viability assay (AID 1919872). Further: nearly all actives have a fitted effect of over 30% in size. In a few lines: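 We plated 500 myeloma cells per well, pinned in MIPE 4.0 compounds, and incubated for 48 hours at 37C. ATP was then quantified with CellTiter-Glo, with DMSO and media-only wells defining 100% and 0%.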

Assay [6] is described as follows: Quantitative High-Throughput drug screen in 47 multiple myeloma cell lines against the NCATS MIPE library collection: KMS11_JCRBsus cell viability assay (AID 1919873). Further: nearly all actives have a fitted effect of over 50% in size. In short, it runs like this: as §1
Assay [7] in a line: Quantitative High-Throughput drug screen in 47 multiple myeloma cell lines against the NCATS MIPE library collection: KMS28BM_JCRB cell viability assay (AID 1919874). Further: nearly all actives have a fitted effect of over 35% in size. In short, it runs like this:
as §1

Assay [8] is described as follows: Quantitative High-Throughput drug screen in 47 multiple myeloma cell lines against the NCATS MIPE library collection: VP6_DJ cell viability assay (AID 1919867). Further: nearly all actives have a fitted effect of over 40% in size. In short, it runs like this:
as §1

Results filed as inconclusive are left out. Active and inactive are the calls of the source. The call rests on the fitted dose curve; in most records, active means well fitted cell-killing curve with a large enough effect; inconclusive means small, poorly fitted or top-dose-only effect, or effect the other way; inactive means no such curve, though single readings can be large or run the other way.
Potency means the concentration at half of the fitted maximal effect.

As for `O=C(O)c1cn(-c2ccc(F)cc2)c2cc(N3CCNCC3)c(F)cc2c1=O`, the Potency entry in assay [1], in assay [2], in assay [3], in assay [4], in assay [5] and in assay [6] was “inactive” each time. In assay [7], the Potency result is “inactive”.
For the compound `Cc1cccc(C)c1OCC(=O)N[C@@H](Cc1ccccc1)[C@@H](O)C[C@H](Cc1ccccc1)NC(=O)[C@H](C(C)C)N1CCCNC1=O`, the Potency in assay [6] was 20.9 µM (active).
With `CCOC(=O)C(C)Oc1cccc2c(=O)n(CC(=O)Nc3ccc4c(c3)OCCO4)ccc12` (stereo not given), the Potency result in assay [2], in assay [3], in assay [6] and in assay [7] was “inactive” each time.
Turning to `Cc1cccc(C#Cc2ccccc2)n1`, the Potency result in assay [3], in assay [5] and in assay [7] was “inactive” in each case.
For the compound `OC(CN1CCN(c2cccc(Cl)c2)CC1)C(c1ccccc1)c1ccccc1` (stereo not given), the Potency entry in assay [2] is “inactive”.
Consider `COc1ccc2cc([C@H](C)C(=O)O)ccc2c1`, for which the Potency in assay [1] was 23.5 µM (active). Moreover, the Potency entry in assay [2], in assay [5] and in assay [7] was “inactive” in each case.
With `Cc1ccc(C(=O)c2cc(O)c(O)c([N+](=O)[O-])c2)cc1`, the Potency was 26.4 µM (active) in assay [1] and 23.5 µM (active) in assay [2]. Further, the Potency entry in assay [5] and in assay [7] was “inactive” each time.
As to `CNC[C@@H](O)[C@@H](O)[C@H](O)[C@H](O)CO`, the Potency entry in assay [3], in assay [4], in assay [5] and in assay [7] was “inactive” in each case.
As to `CCCS(=O)c1ccc2nc(NC(=O)OC)[nH]c2c1` (stereo not given), the Potency was 23.5 µM (active) in assay [5] and 18.7 µM (active) in assay [6].
As to `CC(S)C(=O)NCC(=O)O` (stereo not given), the Potency entry in assay [2], in assay [3], in assay [4], in assay [5], in assay [6] and in assay [7] was “inactive” in each case.
As to `CC[C@]1(O)C[C@H]2CN(CCc3c([nH]c4ccccc34)[C@@](C(=O)OC)(c3cc4c(cc3OC)N(C=O)[C@H]3[C@@](O)(C(=O)OC)[C@H](OC(C)=O)[C@]5(CC)C=CCN6CC[C@]43[C@@H]65)C2)C1`, the Potency in assay [1] was 0.0093 µM (active); in assay [4] it was 0.0093 µM (active); in assay [5] it was 0.003 µM (active).
For `Cc1ccc(NC(=O)c2ccc(CN3CCN(C)CC3)cc2)cc1Nc1nccc(-c2cccnc2)n1`, the Potency in assay [8] was 23.5 µM (active); in assay [3], 18.7 µM (active). In addition, the Potency entry in assay [4], in assay [5] and in assay [7] was “inactive” in each case.
Consider `C=CCc1cc(OC)c(O)c(C(=O)NCCO)c1`, for which the Potency entry in assay [2], in assay [5], in assay [6] and in assay [7] was “inactive” each time.
On to `C=C(c1ccc(C(=O)O)cc1)c1cc2c(cc1C)C(C)(C)CCC2(C)C`, for which the Potency result in assay [3], in assay [5], in assay [6] and in assay [7] was “inactive” each time.
`Cn1c(NCCN(CCO)CCCc2ccc([N+](=O)[O-])cc2)cc(=O)n(C)c1=O`: in assay [8], the Potency was 18.7 µM (active). The Potency result in assay [4] and in assay [5] was “inactive” in each case.
Take `Cc1nc(-c2ccc(OCC(C)C)c(C#N)c2)sc1C(=O)O`: the Potency entry in assay [1], in assay [2], in assay [3], in assay [4], in assay [5] and in assay [6] was “inactive” in each case. For the same compound, the Potency entry in assay [7] is “inactive”.
With `COc1cc(C(C)=O)ccc1OCCCN1CCC(c2noc3cc(F)ccc23)CC1`, the Potency in assay [8] was 16.6 µM (active); in assay [3], 18.7 µM (active); in assay [7] it was 5.9 µM (active). In addition, the Potency result in assay [5] is “inactive”.
As to `CCN(CC)CCOc1ccc(Cc2ccccc2)cc1`, the Potency result in assay [1], in assay [2] and in assay [5] was “inactive” each time.
Consider `CC(C)[C@H](N)C(=O)OCCOCn1cnc2c(=O)[nH]c(N)nc21`, for which the Potency result in assay [2], in assay [3] and in assay [5] was “inactive” each time.
For the compound `CN(C)c1ccc(O)c2c1C[C@H]1C[C@H]3[C@H](N(C)C)C(=O)C(C(N)=O)=C(O)[C@@]3(O)C(=O)C1=C2O`, the Potency in assay [2] is 20.9 µM (active); in assay [3], 18.7 µM (active); in assay [5], 20.9 µM (active).
Regarding `O=C(NC(Cc1cc(=O)[nH]c2ccccc12)C(=O)O)c1ccc(Cl)cc1` (stereo not given), the Potency entry in assay [2], in assay [5], in assay [6] and in assay [7] was “inactive” in each case.
As to `COc1cc2nc(N3CCN(C(=O)C4CCCO4)CC3)nc(N)c2cc1OC` (stereo not given), the Potency result in assay [2], in assay [4] and in assay [5] was “inactive” throughout.
For `CC1=C(C)C(=O)C(C(CCCCCC(=O)O)c2ccccc2)=C(C)C1=O` (stereo not given), the Potency in assay [8] is 3.72 µM (active); in assay [3], 2.09 µM (active).
With `Cc1c(OCC(F)(F)F)ccnc1CS(=O)c1nc2ccccc2[nH]1` (stereo not given), the Potency result in assay [5] and in assay [7] was “inactive” each time.
Take `CCN(CCO)CCCC(C)Nc1ccnc2cc(Cl)ccc12` (stereo not given): the Potency result in assay [8], in assay [3], in assay [5], in assay [6] and in assay [7] was “inactive” throughout.
As for `Cc1cccc(CN2CCN(C(c3ccccc3)c3ccc(Cl)cc3)CC2)c1` (stereo not given), the figures for the Potency in assay [1] and in assay [3] were 20.9 µM (active) and 16.6 µM (active), respectively.
For `Nc1ncn([C@H]2C[C@H](O)[C@@H](CO)O2)c(=O)n1`, the Potency result in assay [8], in assay [5] and in assay [7] was “inactive” throughout. Moreover, the Potency in assay [6] was 0.59 µM (active).
`NS(=O)(=O)c1cc(C(=O)O)c(NCc2ccco2)cc1Cl`: the Potency entry in assay [2], in assay [3] and in assay [5] was “inactive” each time.
Consider `Cc1c(C(=O)NN2CCCCC2)nn(-c2ccc(Cl)cc2Cl)c1-c1ccc(Cl)cc1`, for which the Potency was 20.9 µM (active) in assay [1], 26.4 µM (active) in assay [3], 23.5 µM (active) in assay [6] and 23.5 µM (active) in assay [7].
As for `C[C@@H](c1ncncc1F)[C@](O)(Cn1cncn1)c1ccc(F)cc1F`, the Potency result in assay [2], in assay [5] and in assay [6] was “inactive” throughout. Moreover, the Potency in assay [3] is 1.66 µM (active).
On to `Nc1cc(C(Cl)=C(Cl)Cl)c(S(N)(=O)=O)cc1S(N)(=O)=O`, for which the Potency entry in assay [2], in assay [3] and in assay [5] was “inactive” each time.
As for `NNc1nncc2ccccc12`, the Potency result in assay [2], in assay [3], in assay [5], in assay [6] and in assay [7] was “inactive” each time.
`CCCCN(CCCC)CCC(O)c1cc2c(Cl)cc(Cl)cc2c2cc(C(F)(F)F)ccc12` (stereo not given): in assay [8], the Potency is 18.7 µM (active). Further, the Potency entry in assay [4], in assay [5], in assay [6] and in assay [7] was “inactive” throughout.
Consider `CCOc1cc(CC(=O)N[C@@H](CC(C)C)c2ccccc2N2CCCCC2)ccc1C(=O)O`, for which the Potency result in assay [8], in assay [5], in assay [6] and in assay [7] was “inactive” in each case.

(Values after PubChem BioAssay (NCATS).)
